Reference: PubChem BioAssay AID686978 (National Center for Advancing Translational Sciences (NCATS), 2013)
“And” between values parts separate entries of the source, which are not always exact repeats. Identical values can stand only once. The whole screen tested about 420,000 compounds, of which about 64,000 (15%) were called active. Entries that show only a call come without a potency. About 27% were inconclusive and are not listed. Calls follow the shape of the dose curve; as a rule, active = well fitted inhibition curve with a large enough effect; inconclusive = small, poorly fitted or top-dose-only effect; inactive = flat fitted curve, though single readings scatter. Many of the other results were omitted from the sample, so actives are more common in it than they were.

Experiment: qHTS for Inhibitors of human tyrosyl-DNA phosphodiesterase 1 (TDP1): qHTS in cells in absence of CPT; also: nearly all actives have a fitted effect of over 55% in size
Conditions: DT40 Tdp1-/- hTDP1 cells, no CPT, ATP luminescence, 48 h; series mostly up to 46.2 µM
Procedure, shortened: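 Growth of hTDP1-complemented DT40 Tdp1-knockout cells is measured by ATP luminescence after at least 48 hr compound exposure at 37 °C, with DMSO substituting for the 20 nM CPT used in the parallel screen.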
Potency is read from the fitted curve at half-maximal effect.

Row | Structure (SMILES) | Potency
1 | CC[N+](CC)(CC)CCCCCCCCCC[N+](CC)(CC)CC | inactive
2 | O=c1[nH]c(=O)n(CCc2ccc(F)cc2)c(O)c1/C=N/N1CCCCC1 | inactive
3 | CN(C)CCCN=Cc1c(O)n(Cc2ccco2)c(=O)[nH]c1=O | inactive
4 | OC[C@@H]1CN(Cc2ccncc2)C[C@H](n2cnc3c(N4CCN(c5ccccc5)CC4)ncnc32)O1 | 2.91 µM (active)
5 | CN1CCN(Cc2ccc(OC(F)(F)F)cc2)CC1 | inactive
6 | COP(=O)(NS(=O)(=O)c1ccccc1)OC | inactive
7 | c1ccc2sc(C3CCCNC3)nc2c1 (stereo not given) | inactive
8 | CC(=O)Cc1ccc(OC(C)C)cc1 | inactive
9 | COC12CC[C@@]3(C[C@@H]1C(C)(O)C(C)(C)C)[C@H]1Cc4ccc(O)c5c4[C@@]3(CCN1CC1CC1)[C@H]2O5 (stereo not given in full) | 24.1 µM (active)
10 | COC(=O)C1=C(c2ccccc2)C[C@@H]2CC[C@H]1N2C(=O)NCc1ccco1 | inactive
11 | CC[C@]1(O)C(=O)OCc2c1cc1n(c2=O)Cc2cc3ccccc3nc2-1 | 0.0211 µM (active)
12 | O=C(CCC(=O)N1C[C@H]2C[C@@H](C1)c1cccc(=O)n1C2)NCc1ccccc1C(F)(F)F | inactive
13 | CCOc1cccc(=NC2CCCCC2)c2c(C)[nH]c(C)c12 | 5.8 µM (active)
14 | C[C@]12CCCCC1=CC(=O)C1C2CC[C@@]2(C)C1C[C@@H](F)[C@@H]2O (stereo not given in full) | 16.4 µM (active)
15 | Cc1ccc(NC(=O)COc2ccc(-n3ccnc3)cc2)cc1Cl | 20.6 µM (active)
16 | Cn1c(O)c(C=NCCCC(=O)O)c(=O)n(C)c1=O | inactive
17 | c1cncc(CNCCc2c[nH]c3ccccc23)c1 | inactive
18 | CCOc1ccc(CN(CCCl)CCCl)cc1C(=O)OC | 4.11 µM (active)
19 | COC([CH2][Hg])CNC(=O)c1ccccc1OCC(=O)O (stereo not given) | 1.68 µM (active)
20 | CCN1C[C@]2(COC)C(O)C[C@H](OC)[C@@]34C5C[C@]6(O)C(OC)C(O)[C@](OC(C)=O)(C5C6OC(=O)c5ccccc5)C(C(OC)C23)C14 (stereo not given in full) | inactive
21 | C=C(C)C1(CCCC)C(=O)NC(=S)NC1=O | inactive
22 | O=C1C[C@@H]2OCC=C3CN4CC[C@]56c7ccccc7N1[C@H]5[C@H]2[C@H]3C[C@H]46 (tested in a mixture with another compound) | inactive
23 | N=c1ccccn1Cc1ccccc1 | inactive
24 | Cc1ccc(-c2cc(C(=O)N3CCC4(CC3)OCCO4)no2)cc1 | inactive

Row | Structure (SMILES) | Potency
25 | CC(C)(C)[C@]1(O)C[C@@H]2OC(=O)C[C@@]23C(=O)O[C@@H]2OC(=O)[C@H](O)[C@]213 | inactive
26 | Cc1ccc(NC(=O)CN(C)CC(=O)Nc2cccc(F)c2)cc1[N+](=O)[O-] | 1.16 µM (active)
27 | CN(C(=O)CSc1nc2ccc(NC(=O)COc3ccccc3)cc2s1)c1ccccc1 | 11.6 µM (active)
28 | CNC(=O)N(C)c1nnc(C(C)(C)C)s1 | inactive
29 | CCc1ccc(N(CC)C(=O)CCn2cnc3onc(-c4ccc(F)cc4)c3c2=O)cc1 | 13 µM (active)
30 | Clc1cccc(Cl)c1Cl | inactive
31 | O=C(O)/C=C/c1ccc2c(c1)OCO2 | inactive
32 | CC1CCC(N(C)C2CCN(C)CC2)CC1 (stereo not given) | inactive
33 | COC(=O)C1=C(c2cccc(OCc3ccccc3)c2)C[C@@H]2CC[C@H]1N2C(=O)NNCc1ccccc1 | 10.3 µM (active)
34 | CCN(CC)c1ccc([N+](=O)[O-])c2cccnc12 | inactive
35 | NCCc1ccc(S(=O)(=O)F)cc1 | inactive
36 | COc1ccccc1NC(=O)N1C[C@@H]2C[C@@H](C1)c1cccc(=O)n1C2 | inactive
37 | O=C(Cc1ccccc1[N+](=O)[O-])N1CCN(Cc2ccc3c(c2)OCO3)CC1 | inactive
38 | CCN1C(=O)NC(=O)C2(CCCC2)C1=O | inactive
39 | O=C(N/N=C/c1c(O)n(C2CC2)c(=S)[nH]c1=O)c1ccccc1 | inactive
40 | C/C=C/CC1(CC)C(=O)NC(=S)NC1=O | inactive
41 | COC(=O)C(c1ccccc1)N1CCCCCC1 (stereo not given) | inactive
42 | Cc1cccc(Cn2cccc(C(=O)Nc3ccc4c(c3)OCCO4)c2=O)c1 | 20.6 µM (active)
43 | CCOP(=O)(OCC)C(O)c1ccc(OC)cc1OC (stereo not given) | inactive
44 | CCN(N=Nc1nonc1OC)c1nonc1OC | inactive
45 | N#CC(C#N)=Cc1cc(O)c(O)c([N+](=O)[O-])c1 | inactive
46 | CNC(=O)Nc1ccc(C(O)(C(=O)OC)C(F)(F)F)cc1 (stereo not given) | inactive
47 | CCN1CCN(C(=O)Cc2coc3cc(C)cc(C)c23)CC1 | inactive
48 | COc1cc(C2c3cc4c(cc3C(O)C3COC(=O)C23)OCO4)cc(OC)c1OC (stereo not given) | 28.2 nM (active) and 73.1 nM (active)

Row | Structure (SMILES) | Potency
49 | CC(=O)Nc1cc(-c2cccc(CO)c2)cn2c(-c3cccc(C(F)(F)F)c3)cnc12 | 18.4 µM (active)
50 | CN(c1ccccc1)c1ccc([N+](=O)[O-])c2nonc12 | 16.4 µM (active)
51 | CN1CC[C@H](c2c(O)cc(O)c3c(=O)cc(-c4ccccc4Cl)oc23)[C@H](O)C1 | 0.0282 µM (active)
52 | O=c1[nH]c(O)c(C=Nc2cc(F)cc(F)c2)c(=O)[nH]1 | inactive
53 | COC1C(O)C(C)OC(OC2CCC3(C=O)C(CCC4C3CCC3(C)C(C5=CC(=O)OC5)CCC43O)C2)C1O (stereo not given) | 0.206 µM (active)
54 | O=C(N/N=C/c1ccc([N+](=O)[O-])o1)c1cc([N+](=O)[O-])cc([N+](=O)[O-])c1O | inactive
55 | CC(Cc1cccs1)NCc1ccc(Cl)cc1 (stereo not given) | inactive
56 | CC[N+]1(C)CCCC(OC(=O)C(O)(c2ccccc2)c2ccccc2)C1 (stereo not given) | inactive
57 | COc1ccccc1N=Nc1c(O)[nH]c(=S)[nH]c1=O | inactive
58 | OCC#CC[N+]1(CC#Cc2ccccc2)CCCC1 | inactive
59 | C=CCN(CC=C)C(=O)Nc1ccc(OCC)cc1 | inactive
60 | COC(=O)C1=C(c2ccc(OCc3ccccc3)cc2)C[C@@H]2CC[C@H]1N2C(=O)NCc1ccc(Cl)cc1 | 16.4 µM (active)
61 | CN(C)C(=O)Oc1cc(OC(=O)N(C)C)cc(C(O)CNC(C)(C)C)c1 (stereo not given) | inactive
62 | C[C@]12CC[C@H](O)CC1=C([N+](=O)[O-])CC1C2CC[C@@]2(C)C1CC[C@@H]2O (stereo not given in full) | inactive
63 | O=C(CN1CCCC1=O)NCCc1ccccc1 | inactive
64 | Fc1ccc(N2CCN(Cc3ccc4c(c3)OCO4)CC2)cc1 | inactive
65 | Cc1ccc([C@H]2C[C@H](O)[C@@H](n3cc(COC(=O)c4ccccc4)nn3)CN2CC2CCCCC2)cc1 | 20.6 µM (active)
66 | CC1([N+](=O)[O-])COP(=O)(Nc2ccc(F)cc2)OC1 (stereo not given) | inactive
67 | C/C(CCc1c[nH]c2ccccc12)=N\O | inactive
68 | COc1cc(-n2c(=S)[nH]c3ccc(C)cc3c2=O)c(Cl)cc1Cl | 18.4 µM (active)
69 | COC(=O)C1=C(c2c(C)noc2C)C[C@@H]2CC[C@H]1N2C(=O)NCc1ccc2c(c1)OCO2 | inactive
70 | CC(=O)OC1C2CCC3C1(CC(O)[C@@]1(O)[C@@H](CC(O)C1(C)C)[C@]3(C)O)C[C@@]2(C)O (stereo not given in full) | inactive
